High-throughput results: PubChem BioAssay, The Scripps Research Institute Molecular Screening Center
This is a sample that favours compounds with a hit; in the whole collection about 3.5% have one here.
TEAD-YAP block: TEAD-YAP interaction inhibition; HEK-TIYL cells, TEAD-Gal4/YAP UAS-luciferase luminescence; inhibition, % at 9.12 µM; 1.4% of 640,000 active; in the data active = inhibition above about 32%
FBW7 act: human FBW7 E3 ligase activation, primary screen | 0.13% of 650,000 active | normalized activity (activation), % at 26.1 µM | Q969H0 | AlphaScreen FBW7–phospho-cyclin E peptide binding, activator screen; in the data active = normalized activity above about 1.9%;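 also: purified mutant Fbw7 with reduced substrate affinity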
GPR151 ag: human GPR151 activation. PathHunter beta-arrestin GPR151 cells, luminescence. activation, % at 11.2 µM. 1% of 650,000 active. AID 1508602; in the data active = activation above about 4.9%
Target sequence (Q8TDV0 whole entry, looked up): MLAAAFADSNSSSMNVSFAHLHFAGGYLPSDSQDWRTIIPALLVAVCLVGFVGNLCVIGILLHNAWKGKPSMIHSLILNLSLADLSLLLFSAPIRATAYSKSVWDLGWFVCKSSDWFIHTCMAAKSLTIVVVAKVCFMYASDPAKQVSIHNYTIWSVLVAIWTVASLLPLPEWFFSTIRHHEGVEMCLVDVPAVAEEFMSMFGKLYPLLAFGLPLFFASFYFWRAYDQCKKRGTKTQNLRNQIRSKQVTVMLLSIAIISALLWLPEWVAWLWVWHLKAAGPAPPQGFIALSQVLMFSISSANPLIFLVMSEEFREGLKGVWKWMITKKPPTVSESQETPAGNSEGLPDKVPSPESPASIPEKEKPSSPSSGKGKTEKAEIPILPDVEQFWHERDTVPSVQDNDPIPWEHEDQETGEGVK
MITF primary: human MITF inhibition, primary screen. O75030. AlphaScreen MITF homodimerization, bead proximity signal. inhibition, % at 2.6 µM. 0.91% of 650,000 active; in the data active = inhibition above about 50%
Numbers stand for hits.

What do the screens show for `Cc1nc2cc(-c3ccc(Cl)cc3)nn2c(C)c1CCC(=O)O`?
TEAD-YAP block: 44; FBW7 act: inactive; GPR151 ag: inactive; MITF primary: inactive

Results for CCCCN(C)c1ncnc2scc(-c3ccccc3)c12 ?
TEAD-YAP block: inactive; FBW7 act: inactive; GPR151 ag: inactive; MITF primary: inactive

How did COc1ccc(C2=NN(C(=O)c3cc(OC)c(OC)c(OC)c3)C(c3ccccc3F)C2)cc1OC (stereo not drawn) do in these assays?
TEAD-YAP block: 42.3; FBW7 act: inactive; GPR151 ag: inactive; MITF primary: inactive

Results for CC1CC(C)(C)Nc2ccc(OC(=O)c3ccccc3)cc21 (stereo not drawn) ?
TEAD-YAP block: 44; FBW7 act: inactive; GPR151 ag: inactive; MITF primary: inactive

What do the screens show for `O=C(Nc1ccc(-c2ccc(N3CCCCC3)nn2)cc1)c1cccs1`?
TEAD-YAP block: inactive; FBW7 act: 7.4; GPR151 ag: inactive; MITF primary: inactive

Results for COc1ccc(OC)c(C2C(C(C)=O)=C(O)C(=O)N2Cc2ccco2)c1 (stereo not drawn) ?
TEAD-YAP block: inactive; FBW7 act: inactive; GPR151 ag: inactive; MITF primary: inactive

What do the screens show for `Cc1sc(N)nc1-c1ccc2c(c1)CC(C)N2S(C)(=O)=O` (stereo not drawn)?
TEAD-YAP block: inactive; FBW7 act: inactive; GPR151 ag: inactive; MITF primary: inactive

What do the screens show for `O=c1nc(SCc2cccc3ccccc23)c2c(n1CCCO)CCCC2`?
TEAD-YAP block: inactive; FBW7 act: inactive; GPR151 ag: inactive; MITF primary: inactive

Results for O=C(c1ccc(C(=O)c2ccc(Cl)c(Cl)c2)cc1)c1ccc(Cl)c(Cl)c1 ?
TEAD-YAP block: inactive; FBW7 act: inactive; GPR151 ag: inactive; MITF primary: inactive

How did CC1CCN(S(=O)(=O)c2cccc(C(=O)Oc3cccc(NC(=O)c4ccccc4)c3)c2)CC1 do in these assays?
TEAD-YAP block: 37; FBW7 act: inactive; GPR151 ag: inactive; MITF primary: inactive

How did Oc1ccc(CCNc2nc(Nc3cnccn3)nc3c2ncn3C2CCCCC2)cc1 do in these assays?
TEAD-YAP block: 40; FBW7 act: inactive; GPR151 ag: inactive; MITF primary: inactive

How did O=C1Cc2ccccc2C2(CCN(Cc3ccc(C(=O)c4ccccc4)cc3)CC2)N1 do in these assays?
TEAD-YAP block: 36; FBW7 act: inactive; GPR151 ag: inactive; MITF primary: inactive

How did CC1=CC(C)(C)N(S(=O)(=O)c2ccc(C)cc2)c2cc(C)c(C)cc21 do in these assays?
TEAD-YAP block: 65; FBW7 act: inactive; GPR151 ag: inactive; MITF primary: inactive

Results for O=C(COc1ccccc1)NCCc1nnc2n1CCN(Cc1cc3ccccc3o1)CC2 ?
TEAD-YAP block: inactive; FBW7 act: inactive; GPR151 ag: inactive; MITF primary: inactive

What do the screens show for `COc1ccc(-c2nn3c(N4CCCC4)cc(C)nc3c2C)cc1OC`?
TEAD-YAP block: inactive; FBW7 act: inactive; GPR151 ag: inactive; MITF primary: inactive

Results for O=C(c1cccc(OC2CCN(C3CCSC3)CC2)c1)N1CCCC1 (stereo not drawn) ?
TEAD-YAP block: inactive; FBW7 act: inactive; GPR151 ag: inactive; MITF primary: inactive

Results for COc1ccc(/C=C2\C(=O)NC(=O)N(c3cccc(Br)c3)C2=O)cc1C ?
TEAD-YAP block: inactive; FBW7 act: inactive; GPR151 ag: inactive; MITF primary: inactive

How did COc1cc(N2C(=O)NC(=O)/C(=C\c3ccc(N(C)C)cc3)C2=O)cc(OC)c1OC do in these assays?
TEAD-YAP block: inactive; FBW7 act: 2.5; GPR151 ag: inactive; MITF primary: inactive

Results for CCN1CCN(Cc2ccc(OCc3ccccc3)c(OC)c2)CC1 ?
TEAD-YAP block: inactive; FBW7 act: inactive; GPR151 ag: inactive; MITF primary: inactive

Results for CC(C)N1C/C(=C/c2cccnc2)C(=O)/C(=C/c2cccnc2)C1 ?
TEAD-YAP block: 52; FBW7 act: inactive; GPR151 ag: inactive; MITF primary: inactive

Results for c1cncc(-c2csc(Nc3ccnc(Nc4ccc(N5CCOCC5)cc4)c3)n2)c1 ?
TEAD-YAP block: 33.1; FBW7 act: inactive; GPR151 ag: inactive; MITF primary: inactive

Results for CCOCc1cc(CN2CCCCC2)c(O)c2ncccc12 ?
TEAD-YAP block: inactive; FBW7 act: inactive; GPR151 ag: inactive; MITF primary: 103

What do the screens show for `CCn1c(SCC(=O)Nc2ccc(C(C)=O)cc2)nnc1-c1ccco1`?
TEAD-YAP block: inactive; FBW7 act: inactive; GPR151 ag: inactive; MITF primary: inactive

What do the screens show for `Nc1nc(Nc2ccc(Cl)cc2)nc2ccccc12`?
TEAD-YAP block: 52.1; FBW7 act: inactive; GPR151 ag: inactive; MITF primary: inactive

What do the screens show for `O=C(Nc1ccc(Oc2ccccc2)cc1)c1ccc(F)c(S(=O)(=O)NCc2ccc(F)cc2)c1`?
TEAD-YAP block: 41.8; FBW7 act: inactive; GPR151 ag: inactive; MITF primary: inactive
